Compound activity deposited in PubChem by several laboratories.
Shown are actives, neighbours in structure and some others; about 4.2% of the full set was active somewhere.
esBAF inh: Bmi1 luciferase reporter increase in mESCs, primary screen, esBAF inhibitor project, mouse ES cells, Bmi1 luciferase knock-in, single point. 24 h; 100% = twice the neutral-well signal. reporter increase, % at 12.5 µM. 2% of 350,000 active; in the data active = activation above about 40%; inconclusive = no clear call, values can overlap the other calls;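 also: a rise in the Bmi1 reporter signal indicates esBAF inhibition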
AHR act: AHR activators, primary screen, cell-based, luminescence, luciferase reporter, human; Aryl hydrocarbon receptor (Homo sapiens), P35869; AHR-responsive luciferase reporter cells; 2.5% of 320,000 active; activation, % at 5 µM; in the data active = activation above about 47%
MITF TRPM1 HTS: activators of MITF-driven TRPM1 promoter reporter, primary screen, cell-based, SK-MEL-5, luciferase, single point; SK-MEL-5 TRPM1-promoter luciferase, 24 h; % of positive control, neutral wells = 0; activation, % at 12.5 µM; 0.75% of 300,000 active; AID 588334, 2011;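 active = mean activation of at least 80% with every replicate also reaching 80%; inconclusive = mean reaches 80% but some replicate falls short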
GAA850 FXN act: FXN promoter activators, primary screen, cell-based, luciferase luminescence, HEK293 lucGAA850 | HEK293 lucGAA850 FXN promoter luciferase reporter, 24 h; percent of 10 µM SAHA response | activation, % at 6 µM | 0.56% of 360,000 active | AID 540364, 2011;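 active = activation above the average of all compounds screened plus 3 SD, cutoff fixed separately per campaign, cut at about 7.5% in these data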
Wnt bcat act: Wnt/beta-catenin pathway activators, primary screen, cell-based, plate reader, single point | Wnt/beta-catenin reporter cell assay, activator | activation, % at 9.35 µM | 1.2% of 300,000 active | AID 743398, 2014; in the data active = activation above about 30%, passing the limit was not always enough; inconclusive = no clear call, values can overlap the other calls
A number is an active result; n = inactive; u = inconclusive; x = not tested or not shown.

SMILES	esBAF inh	AHR act	MITF TRPM1 HTS	GAA850 FXN act	Wnt bcat act
C[C@@H]1CCCCO[C@@H](CN(C)S(=O)(=O)c2cn(C)cn2)[C@H](C)CN([C@H](C)CO)C(=O)c2cc(NC(=O)Nc3ccc4c(c3)OCO4)ccc2O1	60	x	x	x	x
O=C(NCC(=O)N1CCC(Cc2ccccc2)CC1)c1ccccc1F	53	x	x	n	45
C[C@@H]1CN([C@@H](C)CO)C(=O)c2cc(C3=CCCC3)cnc2O[C@@H]1CN(C)C(=O)C1CCOCC1	n	x	x	x	x
CCOCc1c(C(=O)OCC(=O)Nc2ccccc2C(N)=O)oc2ccccc12	n	n	n	n	39
COc1ccc(OC)c(CCNC(=O)Cn2cccc2C(=O)c2ccccc2)c1	n	n	n	n	n
C[C@@H]1CN([C@H](C)CO)S(=O)(=O)c2ccc(C#C[C@@H](C)O)cc2O[C@H]1CN(C)C(=O)C1CC1	n	x	x	x	x
CC(=O)N1CCN(c2ccc(NC(=O)c3cccc(Cl)c3Cl)cc2)CC1	n	n	x	n	n
O=C(Nc1ccc2c(c1)OCCO2)N1CCN(c2ccccc2)CC1	n	n	x	n	n
C[C@H]1CN([C@@H](C)CO)C(=O)c2cccc(N(C)C)c2O[C@@H]1CN(C)Cc1ccncc1	n	x	x	x	x
O=[N+]([O-])c1ccc(NN=Cc2ccco2)nc1	91.2	x	n	n	n
O=C(O)c1cccc(Nc2nc(-c3cc4ccccc4oc3=O)cs2)c1	51	x	n	n	n
c1ccc2c(c1)OCC(c1csc3ncnc(N4CCCC4)c13)O2 (stereo not given)	n	n	n	n	x
O=C(C[C@H]1CC[C@H](NC(=O)C2CC2)[C@H](CO)O1)NCc1ccccc1Cl	n	x	x	x	x
NC(=NCc1ccco1)NC(=O)c1ccc(Cl)cc1	49.0	n	91.9	n	n
Brc1ccccc1-c1nc(-c2ccccc2)no1	x	49.7	x	x	x
Cc1cccc(N=NC(=S)NNc2cccc(C)c2)c1	52	x	n	n	n
CC(C)CC#Cc1cnc2c(c1)C(=O)N([C@@H](C)CO)C[C@@H](C)[C@H](CN(C)C(=O)Cc1cccnc1)O2	n	x	x	x	x
O=C(Nn1cnc2ccccc2c1=O)c1c(F)cccc1F	n	n	n	n	44
COc1cccc(C(=O)Nc2ccc3ccccc3c2)c1	n	n	x	n	n
N/C(=N\OC(=O)c1ccc2c(c1)OCO2)c1ccncc1	n	n	n	n	55
CCCNC(=O)N(C)C[C@@H]1Oc2ncc(-c3ccncc3)cc2C(=O)N([C@@H](C)CO)C[C@@H]1C	n	x	x	x	x
COc1ccc(NC(=O)c2oc3ccccc3c2NC(=O)C2CC2)cc1	n	72	n	n	x
Cc1ccc(S(=O)(=O)/N=C2/C=C(C3C(=O)CC(C)(C)CC3=O)C(=O)c3ccccc32)cc1	u	n	x	n	63
O=C([C@H]1[C@H](CO)[C@H]2Cn3c(ccc(-c4ccccc4F)c3=O)[C@@H]1N2C(=O)C1CCC1)N1CCOCC1	n	x	x	x	x
CN(N=O)c1ccc(C=C2C=Cc3ccccc32)cc1	x	x	n	n	n
SMILES	esBAF inh	AHR act	MITF TRPM1 HTS	GAA850 FXN act	Wnt bcat act
CCC(=O)c1ccc(OCc2ccc(C(=O)OC)cc2)cc1	60.0	n	n	n	n
O=C(N/N=C\C=C\c1ccc2c(c1)OCO2)c1cccnc1	n	68	n	n	n
COc1ccc(C(=O)Nc2nc3ccccc3[nH]2)cc1	n	50	n	n	n
O=C(Nc1ccccc1C(=O)NCCc1ccccc1)c1cnccn1	n	61	n	n	n
O=C(NNC(=O)c1cc2ccccc2o1)c1ccc(F)cc1	n	x	n	n	n
Nn1c(SCc2ccc(F)cc2)nnc1-c1cccnc1	x	n	x	n	n
C[C@H](CO)N1C[C@H](C)[C@@H](CN(C)Cc2ccncc2)OCc2ccccc2-c2ccccc2C1=O	n	x	x	x	x
Cc1cc(C)n2nc(N)c(N=Nc3ccccc3)c2n1	x	60	x	n	n
Cc1occc1-c1nnc(SCC(=O)Nc2nc(C(C)(C)C)cs2)o1	n	n	n	n	n
Clc1ccc(-n2ncc3c(NCc4ccccn4)ncnc32)cc1	68	n	n	n	n
CC(C)=CCc1c(O)cc2c(c1O)C(=O)CC(c1ccccc1)O2 (stereo not given)	n	51	n	n	n
COc1cc(-c2ccccc2)nc2ccccc12	n	48	x	n	x
c1ccc(Cn2ncc3c(NCc4ccco4)ncnc32)cc1	n	n	n	n	n
Nc1nc2nn(-c3ccccc3)nc2c(=O)[nH]1	n	n	n	n	n
O=S(=O)(Nc1cccc(-c2ccc(N3CCCCCC3)nn2)c1)c1ccc(F)cc1	56	n	n	n	n
c1cncc(-c2nnc(SCc3cccc4ccccc34)o2)c1	n	n	n	n	n
c1ccc(-n2ncc3c(NCc4ccco4)ncnc32)cc1	57	n	n	n	u
c1csc(-c2nnc(-c3ccc(N4CCOCC4)cc3)o2)c1	n	n	n	n	x
CC(=O)c1c(C)[nH]c(C(=O)Nc2cccc(C)c2C)c1C	n	54.8	n	n	n
C[C@@H]1CN([C@@H](C)CO)C(=O)c2cccc(NC(=O)c3cnccn3)c2O[C@@H]1CN(C)S(=O)(=O)c1cccs1	n	x	x	x	x
O=C(Nc1cc(C(F)(F)F)ccc1Cl)c1ccc(NC(=O)C(F)(F)F)cc1	x	75	n	n	n
Cc1ccc(S(=O)(=O)N(C)C[C@H]2Oc3ccc(NS(=O)(=O)c4cccs4)cc3C(=O)N([C@@H](C)CO)C[C@@H]2C)cc1	n	x	x	x	x
NC(=O)C1CCN(c2nc(-c3ccccc3F)cs2)CC1	n	n	87.9	n	u
C[C@H]1CN([C@@H](C)CO)C(=O)Cc2cc(NC(=O)Nc3ccccc3)ccc2O[C@H]1CN(C)S(=O)(=O)c1ccc(F)cc1	n	x	x	x	x
O=C(N/N=C/c1cccs1)c1ccc2ncccc2c1	x	n	n	n	n
Cc1c(Cl)cccc1NC(=O)CNc1ccccc1F	x	n	n	n	x
CCOC(=O)c1cc2ccc3ccccc3c2s1	75.3	n	n	n	x
